We go through 63 molecules from PubChem BioAssay AID2685 (National Center for Advancing Translational Sciences (NCATS), 2010).

In all, about 320,000 compounds went through this assay and about 2,100 (0.66%) were called active. Roughly 53% stayed inconclusive and do not appear here. Calls follow the shape of the dose curve; as a rule, active = well fitted inhibition curve with a large enough effect in the signal ratio, with a control signal flat (not every such curve was filed as active); inconclusive = small, poorly fitted or top-dose-only effect, or effect the other way, or a change in a side signal; inactive = flat fitted curve, though single readings scatter; the % refers to the signal ratio. Many of the other results were omitted from the sample, so actives are more common in it than they were.
Potency is read from the fitted curve at half-maximal effect.

The assay is described as follows: qHTS Assay for Lipid Storage Modulators in Drosophila S3 Cells.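 As to cell number change: cells counted by Cell Tracker Red CMTPX staining in the red channel.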 To be noted: BODIPY lipid droplet fluorescence, 18-24 h, cells fed with added oleic acid; cell number change: measured here: cell count max response; series mostly up to 46.1 µM. The source says:
NIH Molecular Libraries Probe Production Centers Network [MLPCN] NIH Chemical Genomics Center [NCGC] MLPCN Grant: 1 R03 MH085686-01 Assay Submitter (PI): Beller, Mathias; Max-Planck-Institut fur Biophysikalische Chemie NCGC Assay Overview: Storing lipids as a reservoir for energy or the anabolism of elementary metabolites is a common feature of probably all cells and is conserved from bacteria to humans. The universal cellular lipid storage organelle is the so-called lipid storage droplet (LD). Although ubiquitous, LDs share a simple structure composed of a hydrophobic core that harbors the storage lipids, which is shielded by a droplet-specific phospholipid monolayer to which proteins are attached. The current model of LD biogenesis involves an incorporation of the lipid core into the membrane leaflets of the endoplasmic reticulum (ER) followed by a subsequent budding-like maturation of a LD, which ultimately pinches off. Once released, LD volume can increase by localized lipogenesis or fusion of existing droplet. Storage lipids are re-mobilized enzymatically by lipase activity. Lipase regulation in the adipocyte is heavily studied and involves multiple components including catecholamine signaling, the LD-associated proteins Perilipin and comparative gene identification (CGI-58) and at least two lipases named hormone sensitive lipase (HSL) and adipocyte triglyceride lipase (ATGL). LD regulation outside of the adipocyte is poorly understood and only few components are known. However, there is an urgent need to learn more about ectopic fat depots as mislocalized storage of lipids, for example in the liver or muscle, is an eminent health problem associated with insulin resistance or the metabolic syndrome. We developed a laser-scanning cytometer assay to enable 1,536-well screening and combined the results of the small molecules screen with an RNAi database based on lipid storage.
Triacsin C (Sigma-Aldrich T-4540), an inhibitor of long-chain fatty acyl CoA synthetase that blocks synthesis of triglycerides, was used as a positive control for lipid under-storage. A total of 23 nL of compound solution of different concentrations were transferred to the assay plates using a Kalypsys pin tool equipped with a 1,536-pin array containing 10-nL slotted pins (FP1S10, 0.457-mm diameter, 50.8 mm long; V&P Scientific). One microliter of oleic acid (400 uM) was added, and the plate was lidded with stainless steel rubber gasket lined lids containing pinholes. […] Fluorescence was detected by excitation of the fluorophores with a 488-nm laser on an Acumen Explorer (TTP Lab Tech). The total intensity in channel 2 (500-530 nm) reflected lipid droplet accumulation. Cells were detected using channel 3 (575-640 nm) with 5-um width and 100-um depth filters. The ratio of the number of objects in PMT channel 2 over the number of objects in PMT channel 3 was also calculated. Percent activity was computed relative to an internal control (100% inhibited lipid droplet deposition due to the presence of 20 uM Triacsin C), which was added to 32 wells/plate.
For orientation: qHTS replaces the single test concentration by a dilution series.
As to `O=C(CN(C(=O)CCC(=O)Nc1nccs1)c1ccc2c(c1)OCO2)NCc1ccccc1`, the Potency result is “inactive”.

Regarding `Cc1ccc(OCc2ccc(-c3ccccc3)cc2)c([N+](=O)[O-])n1`, the Potency result is “inactive”.

On to `CC(NC(=O)c1ccccc1F)c1nnc(SCC(=O)N2CCN(c3ccccc3)CC2)n1C` (stereo unspecified), for which the Potency was 0.82 µM (active) and the cell number change was -26.5%.

Consider `COc1cc2c(cc1OC)C(c1cccc(Cl)c1Cl)CC(=O)N2` (stereo unspecified), for which the Potency result was “inactive” and the cell number change was -12.7%.

For the molecule `Cc1cc(Br)ccc1NC(=O)CNC(=O)CSc1ncccn1`, the Potency result was “inactive” and the cell number change came out at -9.9%.

Take `O=C(CNC(=O)c1cccs1)NCC(=O)OCc1ccc(F)cc1`: the Potency entry was “inactive” and the cell number change is -6.51%.

Regarding `CN1C(=O)/C(=C/c2cc(C(C)(C)C)c(O)c(C(C)(C)C)c2)NC1=S`, the Potency entry is “inactive”.

Turning to `COC(=O)CN(c1cccc(C(C)=O)c1)S(C)(=O)=O`, the Potency result is “inactive” and the cell number change was -12.6%.

For `COC(=O)COc1nsnc1N1CCOCC1`, the Potency is 5.8 µM (active) and the cell number change came to 1.29%.

Turning to `CCCCn1c(N)c(N(CC)C(=O)c2ccc([N+](=O)[O-])c(C)c2)c(=O)[nH]c1=O`, the Potency entry was “inactive” and the cell number change is 6.41%.

Take `O=C(COC(=O)c1cccc(C(=O)OCC(=O)NC2CCCCC2)n1)NC1CCCCC1`: the Potency is 20.6 µM (active) and the cell number change is -17.1%.

Turning to `CCOC(=O)C(NC(=O)Nc1ccc(O)cc1)(c1ccccc1)C(F)(F)F` (stereo unspecified), the Potency result is “inactive” and the cell number change amounted to 14.8%.

Regarding `O=C(COC(=O)Cn1cnc2ccccc21)NCc1ccc(F)cc1`, the Potency entry was “inactive” and the cell number change came out at 21.3%.

For `COc1ccc(C(c2nnnn2C(C)(C)C)N2CCN(C(=O)c3ccco3)CC2)cc1` (stereo unspecified), the Potency result is “inactive” and the cell number change is 15.4%.

Take `COc1cc(/C=C(/C(=O)c2cccs2)c2nc3ccccc3[nH]2)ccc1O`: the Potency entry is “inactive” and the cell number change is -19%.

With `Cc1ccccc1NC(=O)C(=O)NC(C)CCc1ccccc1` (stereo unspecified), the Potency was 7.31 µM (active) and the cell number change is 7.44%.

For `CN(C)S(=O)(=O)c1ccc(NC=C(C#N)C#N)cc1`, the Potency entry was “inactive” and the cell number change came out at -16.2%.

For the molecule `CCCn1c(N)c(C(=O)CN(C)CC(=O)Nc2ccccc2C(F)(F)F)c(=O)[nH]c1=O`, the Potency was 7.31 µM (active) and the cell number change is -17.2%.

Turning to `CC(=O)c1ccc(NC(=O)CCNS(=O)(=O)c2cccc3nonc23)cc1`, the Potency is 23.1 µM (active).

Take `O=S(=O)(c1cccs1)N1CCN(S(=O)(=O)c2cccs2)CC1`: the Potency result was “inactive” and the cell number change is 5.37%.

Take `CC(C)c1c(C(=O)N/N=C/c2cccnc2)nnn1-c1nonc1N`: the Potency result is “inactive” and the cell number change is -22.2%.

For `O=C(Nc1ccc(Cl)cn1)Nc1ccc(Cl)cn1`, the Potency result is “inactive”.

With `COc1cc(OC)c(C(=O)OCC(=O)NCCC2=CCCCC2)cc1OC`, the Potency result was “inactive” and the cell number change stood at -12.4%.

On to `CSc1nnc(-c2ccccc2)n1N`, for which the Potency entry was “inactive” and the cell number change worked out at 9.66%.

As to `CCOc1ccccc1CN1CCNC(=O)C1CC(=O)NCCCn1cccn1` (stereo unspecified), the Potency entry is “inactive” and the cell number change was -11.6%.

`Cc1cc(-n2nc(C)cc2C)n2nc(C)c(-c3ccc(Cl)cc3)c2n1`: the Potency result is “inactive” and the cell number change was found to be 1.87%.

Turning to `CCC(=O)Nc1ccc(S(=O)(=O)c2ccc(NC(=O)CC)cc2)cc1`, the Potency is 10.3 µM (active) and the cell number change is 0.0647%.

`COc1ccc(-n2ncc3c2CC(C)(C)CC3NC(=O)c2ccc(OC)o2)cc1` (stereo unspecified): the Potency result was “inactive” and the cell number change was -8.87%.

As for `Cn1c(-c2sc3cc(C(F)(F)F)cnc3c2-c2cccs2)n[nH]c1=S`, the Potency entry is “inactive” and the cell number change was -11.9%.

Turning to `Cc1cc(C)cc(OCC(=O)OCC(=O)NC2CCCCCCC2)c1`, the Potency entry was “inactive” and the cell number change amounted to -3.74%.

For the molecule `COc1cccc(CN2CC(C(=O)N3CCOCC3)CCC2=O)c1` (stereo unspecified), the Potency result is “inactive” and the cell number change was -3.29%.

As for `Cc1cccc(C(=O)NCC(=O)OCc2cc(=O)n3ccsc3n2)c1`, the Potency result was “inactive” and the cell number change was -4.9%.

In the case of `CNC(=S)N/N=C/c1cn(Cc2ccc(F)cc2)c2ccccc12`, the Potency result is “inactive” and the cell number change was -3.02%.

Turning to `COc1ccc(/C=N/NC(=O)c2cccnc2)cc1CN1CCN(c2ccc(F)cc2)CC1`, the Potency result was “inactive” and the cell number change is 3.44%.

`O=C(CCS(=O)(=O)c1ccccc1)Nc1ncc([N+](=O)[O-])s1`: the Potency was 4.61 µM (active) and the cell number change was -3.6%.

As for `CC(OC(=O)c1nsc(Cl)c1Cl)C(=O)NCc1cccs1` (stereo unspecified), the Potency was 32.6 µM (active) and the cell number change was 2.66%.

With `COc1c2ccc(C(=O)NCCCCc3ccccc3)cc2nn1C`, the Potency result was “inactive” and the cell number change came to -13.1%.

Turning to `CC(C)(C)N(Cc1ccccc1)C(=O)COC(=O)c1ccc([N+](=O)[O-])o1`, the Potency was 11.6 µM (active) and the cell number change came to -25.7%.

Take `Cc1cccc(N2CC3=C(C2=O)C(c2ccccc2)NC(=O)N3C)c1` (stereo unspecified): the Potency entry was “inactive” and the cell number change was 28.8%.

Turning to `Cc1ccc(S(=O)(=O)Cc2cc(F)c([N+](=O)[O-])cc2[N+](=O)[O-])cc1`, the Potency is 0.411 µM (active) and the cell number change was 20.1%.

In the case of `CC(NC(=O)C1CCCN1S(=O)(=O)c1ccccc1)c1ccccc1` (stereo unspecified), the Potency result is “inactive” and the cell number change stood at 4.49%.

For `CCNc1nc(NCC)n2c(SCC(=O)O)nnc2n1`, the Potency was 29.1 µM (active) and the cell number change is -12%.

On to `CCOC(=O)c1sc(NC(C)=O)nc1C`, for which the Potency entry was “inactive”.

In the case of `CCOc1ccccc1C(=O)n1nc2nc(C)cc(C)c2c1N`, the Potency entry is “inactive” and the cell number change was found to be 6.26%.

As for `CC(C)Cn1c(CN(C)Cc2ccccc2)nc2c1c(=O)n(C)c(=O)n2C`, the Potency entry is “inactive”.

For `Cc1c(OC(C)C(=O)NCc2ccncc2)ccc2c3c(c(=O)oc12)CCC3` (stereo unspecified), the Potency entry is “inactive” and the cell number change is -1.18%.

Consider `Cc1ccc(Nc2nc(N)nc(CN3CCN(C)CC3)n2)cc1C`, for which the Potency entry was “inactive” and the cell number change amounted to 7.98%.

For the molecule `CCCS(=O)(=O)c1nc(S(=O)(=O)c2ccc(C)cc2)c(N2CCN(C)CC2)s1`, the Potency result was “inactive”.

As for `COc1ccc(Cl)cc1S(=O)(=O)N1CCC(C(=O)NCC2CCCO2)CC1` (stereo unspecified), the Potency entry was “inactive” and the cell number change is 6.08%.

As for `CCc1c(C)nc(N2CCN(c3ccccc3F)CC2)[nH]c1=O`, the Potency result is “inactive” and the cell number change stood at 15.2%.

For `O=C(NCc1ccco1)C1(c2ccc(Cl)cc2)CCCC1`, the Potency result is “inactive” and the cell number change came out at 17%.

For `COc1ccc(Cl)cc1NC(=S)NC(=O)c1ccco1`, the Potency entry is “inactive” and the cell number change stood at 1.24%.

As for `CC(=O)N1c2c(cc(Br)cc2S(=O)(=O)NCc2ccc3c(c2)OCO3)CC1C` (stereo unspecified), the Potency result is “inactive” and the cell number change was -27.2%.

Turning to `O=C1C=CC(=O)N1Cc1ccccc1`, the Potency was 4.11 µM (active) and the cell number change was -23.7%.

Consider `COc1ccc(C(=O)N/C(=C\c2cn(C)c3ccccc23)C(=O)N2CCOCC2)cc1`, for which the Potency entry is “inactive” and the cell number change was 8.73%.

Take `CC(C)(C)NC(=O)c1cc(-c2ccccc2)n[nH]1`: the Potency result was “inactive”.

Take `CC(NS(=O)(=O)c1ccc(OCC(=O)NCc2cccnc2)cc1)c1ccccc1` (stereo unspecified): the Potency was 0.651 µM (active) and the cell number change was -6.31%.

Regarding `COc1ccc(/C=N/n2cnc3c(sc(=S)n3-c3ccccc3)c2=O)cc1`, the Potency result is “inactive” and the cell number change was determined as 19.1%.

As to `COc1ccc(NC(=O)COC(=O)[C@@H]2CCCN2C(=O)c2cccs2)c(OC)c1`, the Potency entry is “inactive” and the cell number change was -0.232%.

As to `O=C(O)c1cc(-c2ccccc2)n[nH]1`, the Potency result was “inactive” and the cell number change is -6.51%.

In the case of `Clc1ccc(CSc2ccc(-c3ccco3)nn2)cc1`, the Potency result was “inactive”.

For the molecule `Cc1coc2c(C)c3oc(=O)c(CCC(=O)NCCC(=O)O)c(C)c3cc12`, the Potency result was “inactive” and the cell number change is 7.91%.

Turning to `C=CCNC(=S)NNC(=O)c1ccc(OCC)cc1`, the Potency result is “inactive” and the cell number change is -9.79%.
